{"source": "the supplement of paper PMC6555819"}
{"test_system": "RARb homodimer (NR concentration 270 nM)", "test": "PBM binding z-score (relative to random genomic background probes); higher = stronger binding; sequences stand for … in GC…GCGATTGACAGCGTAGAATGAAGG", "method_in_brief": "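The probes on custom Agilent 4×180K protein-binding microarrays were double-stranded, with 34-nt variable regions bearing direct-repeat seeds, single-nucleotide variants, half-site ablations and random human genomic background sequences. Incubation lasted 1 h with ligand-free nuclear receptor dimers in PBS pH 7.4, 2% milk, 0.02% Triton X-100, 1 mM DTT, 0.2 mg/mL BSA and 0.4 mg/ml salmon testes DNA. Antibodies against each partner (one per run) detected bound dimers, and fluorescence scans were regression-normalized. Binding z-scores take the random background probes as reference.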"}
{"sequence": "TCTATTAGTTGAAGGGCAAACGACGAGTCCGTTT", "PBM binding z-score": 1.26}
{"sequence": "ATCGAAAGGTCGAAGGTAAGTATACCCACCCGAA", "PBM binding z-score": 2.18}
{"sequence": "ACTGGCAGGCCAAGGGTCACTCAAGATTAGTCCG", "PBM binding z-score": 3.66}
{"sequence": "CCGACTGGGGCAAGGTTACCATAACGCACAGCCA", "PBM binding z-score": 1.33}
{"sequence": "ATCTCTAGGTAAAGATAGTACAGTGAATGCAAAT", "PBM binding z-score": 0.0852}
{"sequence": "ATCTGTAGGTAAAGATAGTTCAGTGAATGCAAAT", "PBM binding z-score": 0.933}
{"sequence": "CCTAATTGGTCAGGAGGTCACACACCGGATATGA", "PBM binding z-score": 4.46}
{"sequence": "CATGCTAGGTCAATGGTCAGCTAAAGCAGCTCGC", "PBM binding z-score": 3.11}
{"sequence": "ATATGTAGGTTAGCTGGGGTCATACAGACTAGGC", "PBM binding z-score": 3.9}
{"sequence": "ATCTCTAGGTAAAGTTAAGTGAAAGATCGATAGA", "PBM binding z-score": -0.142}
{"sequence": "ACTATTAGTTGACTTCGGGCAACCGATACGACGC", "PBM binding z-score": 0.558}
{"sequence": "CCTTACGGGTCACTGACAAGTTATAGCATTTGGA", "PBM binding z-score": 2.62}
{"sequence": "ACTAGCAGGCCAAGTTTGGGTCACCCAAACAAAG", "PBM binding z-score": 2.48}
{"sequence": "CCGACTGGGGCAAAGGTTACCAGACTCAGTACGA", "PBM binding z-score": 2.19}
{"sequence": "GCTAGTTGGTCAGTAAAAGGTCACAAACCGGTCG", "PBM binding z-score": 4.94}
{"sequence": "ATATGTAGGCTAGCTGGGGTCATTCAGACTAGGC", "PBM binding z-score": 3.02}
{"sequence": "CATACAGGGTCAGCTAGGCCAGAGTCGGGACGGC", "PBM binding z-score": 3.18}
{"sequence": "ATCTGTAGGTAACAAGTTCAGTGAAAGAGAGGAC", "PBM binding z-score": 2.16}
{"sequence": "AGTCATAGTTCAGGACGAGGTAACGTAAAGCACG", "PBM binding z-score": 1.82}
{"sequence": "TCATATAAGTAAATGCTAGGTGAAAGTCCGATCT", "PBM binding z-score": 0.289}
{"sequence": "TCATAAAGGTAAAGGTGAAAGTCGAACGATATGA", "PBM binding z-score": 1.86}
{"sequence": "TCTGCTAGGTCAACCATGGTCAGCTAATCTGCTA", "PBM binding z-score": 3.53}
{"sequence": "TGAATTAGGTTATAAGATCAGGGAACGTTGCAAA", "PBM binding z-score": -0.204}
{"sequence": "ATATCTAGGTTAAGGGTCATTCAGGTTGGTTCGC", "PBM binding z-score": 3.97}
{"sequence": "TCTATTGGTTGAAGGGCAACCGACGAGTCCGTTT", "PBM binding z-score": 1.17}
{"sequence": "ACTTACGCGTCAACGAGGTTATAGCACGCGTATA", "PBM binding z-score": 0.406}
{"sequence": "ACTAGTTGGTCAGCTGACGTCACACACAATTCGG", "PBM binding z-score": 0.958}
{"sequence": "CTCGAAAGGTCGTACTCAGGTGAGTATACCAAAC", "PBM binding z-score": 2.52}
{"sequence": "TCGAGTAGGTTGGTCGGGGCATTCAGCCAACATA", "PBM binding z-score": 0.0867}
{"sequence": "CCTACTGGGCCAAGGTCATTGTTCAGTCAAAGCA", "PBM binding z-score": 3.27}
{"sequence": "CCTACTGGGCCATTTAGAGGTCATTGATCATATG", "PBM binding z-score": 3.87}
{"sequence": "CTCGAAAGGTCGGTTCAGGTGAGTATACGGATAA", "PBM binding z-score": 2.52}
{"sequence": "ATCTCTACGTAAAGTTCAGTGAAAGATCGATAGA", "PBM binding z-score": 2.6}
{"sequence": "CGACAAAGTTCAAGGTAACGTAACAGAAAGCAGC", "PBM binding z-score": 3.7}
{"sequence": "CAAACTAGATCACGAAAGGTCAAAGTCGAATGAC", "PBM binding z-score": 4.84}
{"sequence": "CCTAACGGGTCAAGGTTATAGCACGGGTGGTACG", "PBM binding z-score": 3.19}
{"sequence": "CCGACTGGGGCATACGGTTACCATAAGCCAGCCC", "PBM binding z-score": 0.117}
{"sequence": "ATCTGTAGGTAAAGTTCAGTGAAAGATCGATAGA", "PBM binding z-score": 2.24}
{"sequence": "ATCTCTAGGTAAAGTTCAGTTAAAGATCGATAGA", "PBM binding z-score": 2.73}
{"sequence": "CGTCCAAGGTCAATACTAGGTCAGTGAAAGCATT", "PBM binding z-score": 5.1}
